Data on 40 compounds can be found in PubChem BioAssay (NCATS).

Inconclusive results are not listed. Entries that show only a call come without a potency. Calls of active or inactive are those of the source. The call rests on the fitted dose curve; in most records, active means well fitted inhibition curve with a large enough effect; inconclusive means small, poorly fitted or top-dose-only effect; inactive means no such curve, though single readings can be large or run the other way.
Potency means the concentration at half of the fitted maximal effect.

A short description of this assay: NS1 protein of Zika virus - qHTS assay to identify small molecule inhibitors in human HEK 293 cells (AID 1347053). Further: nearly all actives have a fitted effect of over 55% in size. The note with it: HEK293 ZIKV MR766 infection, NS1 TR-FRET, 24 h; series mostly up to 46.1 µM. In a few lines:
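Inhibition of NS1 expression was scored in HEK 293 cells given compound 1 h ahead of MR766 virus (MOI = 0.5). Following 24 h at 37 C, two anti-NS1 antibodies generated a TR-FRET signal, scaled between uninfected and infected controls.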
(In general: In qHTS, concentration-response curves come from the screen itself.)
In the case of `CN1C2CCC(C)(C)C1CC(OC(=O)C(O)(c1cccs1)c1cccs1)C2` (stereo not given), the Potency result is “inactive”.

Regarding `O=C(NC(=O)c1c(F)cccc1F)Nc1cc(Cl)c(OC(F)(F)C(F)C(F)(F)F)cc1Cl` (stereo not given), the Potency result was “inactive”.

Turning to `Clc1ccc(C(OCCN2CCCCC2)c2ccccc2)cc1` (stereo not given), the Potency result is “inactive”.

Regarding `CC1Sc2c(C(=O)O)c(=O)c3cc(F)c(N4CCNCC4)cc3n21` (stereo not given), the Potency result was “inactive”.

Turning to `CCc1ccc(C2CCNCC2)cc1`, the Potency result was “inactive”.

For `CC(CC(C(N)=O)(c1ccccc1)c1ccccc1)N(C)C` (stereo not given), the Potency result was “inactive”.

On to `CCN(CC)CCOC(=O)C(C)(c1ccccc1)c1ccccc1`, for which the Potency entry was “inactive”.

`C=CC[C@]1(O)CC[C@H]2[C@@H]3CCC4=CC(=O)CCC4=C3C=C[C@@]21C`: the Potency result was “inactive”.

On to `O=c1[nH]c2cc(Cl)ccc2n1C1CCNCC1`, for which the Potency entry was “inactive”.

For the compound `CCOC(C(=O)OCCN(C)C)(c1ccccc1)c1ccccc1`, the Potency entry was “inactive”.

Take `Clc1ccc(CO/N=C(\Cn2ccnc2)c2ccc(Cl)cc2Cl)c(Cl)c1`: the Potency result was “inactive”.

`CN1CCC(N(Cc2ccccc2)c2ccccc2)CC1`: the Potency result was “inactive”.

Consider `CN1C(=O)CN=C(c2ccccc2)c2cc([N+](=O)[O-])ccc21`, for which the Potency entry is “inactive”.

Take `CCN(CC)Cc1nccn1-c1ccc([N+](=O)[O-])cc1C(=O)c1ccccc1Cl`: the Potency entry is “inactive”.

As to `COc1cc(C[C@@H](C)N)c(OC)cc1C`, the Potency result was “inactive”.

Consider `c1ccc2c(c1)Sc1ccccc1N2CC1CN2CCC1CC2` (stereo not given), for which the Potency is 3.16 µM (active).

With `Sc1ccccc1Cl`, the Potency result was “inactive”.

For the compound `CC[C@H](O)C(C[C@H](C)N(C)C)(c1ccccc1)c1ccccc1`, the Potency entry is “inactive”.

In the case of `CCCN(CCC)CCc1c[nH]c2ccccc12`, the Potency result is “inactive”.

For the compound `CC(CC(C#N)(c1ccccc1)c1ccccc1)N(C)C` (stereo not given), the Potency entry was “inactive”.

For `C[C@@H]1CC[C@H]2[C@@H](C)C(=O)O[C@@H]3O[C@@]4(C)CC[C@@H]1[C@]32OO4`, the Potency entry was “inactive”.

On to `COP(=S)(OC)Oc1ccc(Sc2ccc(OP(=S)(OC)OC)cc2)cc1`, for which the Potency entry is “inactive”.

In the case of `Nc1ccc(Cl)cc1C(=O)c1ccccc1F`, the Potency entry was “inactive”.

As for `CN1C[C@@H](NS(=O)(=O)N(C)C)C[C@@H]2c3cccc4c3c(cn4C)C[C@H]21`, the Potency entry is “inactive”.

Regarding `CN1C(=O)[C@@H](NC(=O)c2cc3ccccc3[nH]2)N=C(c2ccccc2)c2ccccc21`, the Potency entry was “inactive”.

Regarding `CC(Cc1ccccc1)NCCCCl` (stereo not given), the Potency result is “inactive”.

As to `CC(=O)OC1(c2ccccc2)CCN(CCc2ccccc2)CC1`, the Potency entry was “inactive”.

Consider `CCOC(=O)C(c1c(O)c2ccccc2oc1=O)c1c(O)c2ccccc2oc1=O`, for which the Potency entry was “inactive”.

Take `COc1cc(CC#N)cc(OC)c1OC`: the Potency entry is “inactive”.

For `CN1[C@@H]2CC[C@H]1CC(OC(=O)c1cc(Cl)cc(Cl)c1)C2` (stereo not given in full), the Potency entry was “inactive”.

Take `ClCCCN1CCN(c2cccc(Cl)c2)CC1`: the Potency entry is “inactive”.

In the case of `CC(C(O)c1ccccc1)N(C)C/C=C/c1ccccc1` (stereo not given), the Potency result is “inactive”.

As to `Cc1ncc2n1-c1ccc(Cl)cc1C(c1ccccc1F)=NC2`, the Potency result was “inactive”.

On to `O=C1CN2CCOC2(c2ccccc2Cl)c2cc(Cl)ccc2N1` (stereo not given), for which the Potency entry is “inactive”.

Turning to `O=C(CCCN1CCC(n2c(=O)[nH]c3ccccc32)CC1)c1ccc(F)cc1`, the Potency entry was “inactive”.

As to `CC1COC2(c3ccccc3Cl)c3cc(Cl)ccc3NC(=O)CN12` (stereo not given), the Potency entry is “inactive”.

Regarding `CCCOC(=O)Cc1ccc(OCC(=O)N(CC)CC)c(OC)c1`, the Potency result is “inactive”.

With `CCc1cc(OC)c(C[C@H](C)N)cc1OC`, the Potency entry was “inactive”.

Take `ClCc1cccc(Cl)c1`: the Potency result is “inactive”.

As to `O=C(CBr)Nc1ccc(Cl)cc1C(=O)c1ccccc1F`, the Potency entry is “inactive”.
